Drawing on PubChem BioAssay AID2783 (National Center for Advancing Translational Sciences (NCATS), 2010), this text covers outcome for 13 compounds.

Records with an inconclusive call do not appear. Active and inactive are the calls of the source. The call rests on the fitted dose curve; in most records, active means well fitted inhibition curve with a large enough effect in the polarisation, with a control signal flat (not every such curve was filed as active); inconclusive means small, poorly fitted or top-dose-only effect, or effect the other way, or a change in a side signal; inactive means no such curve, though single readings can be large or run the other way; the % refers to the polarisation. Where a SMILES comes first, the peptide text is derived from it. Bridges are numbered along the chain shown (N, C = ends). [ ]: non-standard residue; d: D form. The star is where a group is joined. ξ: configuration not given here. ξDab(CH2SO3H) = NC(CCNCS(=O)(=O)O)C(=O)O; Heptanoyl(6-Me) = CC(C)CCCCC(=O)*; Dab = NCC[CH](N)C(=O)O

In the assay the target is Menin (Homo sapiens) (UniProt O00255). Briefly: Confirmation of Inhibitors Targeting the Menin-MLL Interaction in MLL Related Leukemias: Competition With Fluorescein Labeled MLL-derived Peptide. The settings on record: Fluorescence polarization, fluorescein-MLL peptide displacement from menin; series mostly up to 100 µM.
Menin (Homo sapiens), sequence (O00255 whole entry, looked up): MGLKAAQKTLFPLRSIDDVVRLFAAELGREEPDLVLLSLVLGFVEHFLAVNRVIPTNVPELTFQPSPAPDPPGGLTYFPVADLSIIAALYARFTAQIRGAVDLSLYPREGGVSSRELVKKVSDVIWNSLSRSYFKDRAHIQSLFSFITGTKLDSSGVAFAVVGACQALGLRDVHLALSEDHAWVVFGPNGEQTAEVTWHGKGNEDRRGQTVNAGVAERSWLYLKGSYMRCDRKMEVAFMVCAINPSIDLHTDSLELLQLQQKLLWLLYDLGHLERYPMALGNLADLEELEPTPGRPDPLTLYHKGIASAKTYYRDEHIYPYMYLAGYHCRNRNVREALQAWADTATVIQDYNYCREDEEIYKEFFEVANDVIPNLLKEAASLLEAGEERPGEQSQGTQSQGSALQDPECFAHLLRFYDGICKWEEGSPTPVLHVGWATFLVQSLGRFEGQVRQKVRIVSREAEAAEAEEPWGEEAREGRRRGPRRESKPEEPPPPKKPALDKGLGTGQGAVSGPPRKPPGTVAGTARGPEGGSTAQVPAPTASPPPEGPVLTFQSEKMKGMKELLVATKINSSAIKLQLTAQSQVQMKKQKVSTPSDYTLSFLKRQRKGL
In the case of `CN(C)CCCOc1ccc2c(c1)Sc1ccccc1CC2=O`, the result was inactive.

Take `Cc1cc2cc(C(c3nnnn3CC3CCCO3)N3CCCc4ccccc43)c(=O)[nH]c2cc1C` (stereo not drawn): the compound was called inactive.

On to `O=C(Nc1cc(Br)ccc1O)c1cc(-c2cccs2)on1`, for which the compound was called inactive.

Take `CCC(C)C1NC(=O)C(CCNCS(=O)(=O)O)NC(=O)C(NC(=O)C(CCNCS(=O)(=O)O)NC(=O)C(NC(=O)C(CCNCS(=O)(=O)O)NC(=O)CCCCC(C)C)C(C)O)CCNC(=O)C(C(C)O)NC(=O)C(CCNCS(=O)(=O)O)NC(=O)C(CCNCS(=O)(=O)O)NC(=O)C(C(C)CC)NC1=O` (stereo not drawn) ({Heptanoyl(6-Me)}-[ξDab(CH2SO3H)]T[ξDab(CH2SO3H)][Dab][ξDab(CH2SO3H)]II[ξDab(CH2SO3H)][ξDab(CH2SO3H)]T; lactam 4-C; configuration not given here): the result was inactive.

For `CCCCC(=O)NC(=S)Nc1nnn(CCC)n1`, the call was inactive.

As for `O=C(CC(Sc1ccc(Br)cc1)C(=O)O)c1ccc(F)cc1` (stereo not drawn), the result was inactive.

In the case of `CCCCCC1CCC(C(=O)NCCN2CCOCC2)CC1` (stereo not drawn), the compound was called inactive.

For `CN(C)C(CNc1ncnc2sc3c(c12)CCCCC3)c1ccco1` (stereo not drawn), the compound was classed as inactive.

For `O=C(CSc1nc(O)cc(=O)n1-c1ccccc1)c1ccc(Br)cc1`, the outcome was inactive.

For the compound `O=[N+]([O-])c1ccc(S(=O)(=O)c2ccccc2)nc1`, the result was inactive.

`Cc1cnc(NC(=O)C2C(=O)c3ccccc3S(=O)(=O)N2C)s1` (stereo not drawn): the compound was classed as inactive.

On to `Cc1ccc(C(=O)Sc2cccccc2=O)cc1`, for which the compound was called inactive.

With `COc1ccc(OC)c(C(c2c(C)[nH][nH]c2=O)c2c(C)[nH][nH]c2=O)c1`, the result was inactive.
